Sampled rows, rich in hits. Any-hit rate of the full collection: about 1.5%.
BLM inh: qHTS Assay for Inhibitors of Bloom's syndrome helicase (BLM) | RecQ-like DNA helicase BLM (Homo sapiens), P54132 | recombinant BLM DNA unwinding, fluorescence dequenching | Potency, µM (top dose mostly 56.1 µM), without a hit: at the highest dose activity change, negative = inhibition, hits mostly inhibitors | 350,000 tested, 0.2% active | AID 2528, 2010;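 note: potency is the fitted concentration of half-maximal effect; plate controls were vehicle for no effect and no enzyme for full effect; nearly all actives have a fitted effect of over 35% in size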
Target sequence (P54132 whole entry, looked up): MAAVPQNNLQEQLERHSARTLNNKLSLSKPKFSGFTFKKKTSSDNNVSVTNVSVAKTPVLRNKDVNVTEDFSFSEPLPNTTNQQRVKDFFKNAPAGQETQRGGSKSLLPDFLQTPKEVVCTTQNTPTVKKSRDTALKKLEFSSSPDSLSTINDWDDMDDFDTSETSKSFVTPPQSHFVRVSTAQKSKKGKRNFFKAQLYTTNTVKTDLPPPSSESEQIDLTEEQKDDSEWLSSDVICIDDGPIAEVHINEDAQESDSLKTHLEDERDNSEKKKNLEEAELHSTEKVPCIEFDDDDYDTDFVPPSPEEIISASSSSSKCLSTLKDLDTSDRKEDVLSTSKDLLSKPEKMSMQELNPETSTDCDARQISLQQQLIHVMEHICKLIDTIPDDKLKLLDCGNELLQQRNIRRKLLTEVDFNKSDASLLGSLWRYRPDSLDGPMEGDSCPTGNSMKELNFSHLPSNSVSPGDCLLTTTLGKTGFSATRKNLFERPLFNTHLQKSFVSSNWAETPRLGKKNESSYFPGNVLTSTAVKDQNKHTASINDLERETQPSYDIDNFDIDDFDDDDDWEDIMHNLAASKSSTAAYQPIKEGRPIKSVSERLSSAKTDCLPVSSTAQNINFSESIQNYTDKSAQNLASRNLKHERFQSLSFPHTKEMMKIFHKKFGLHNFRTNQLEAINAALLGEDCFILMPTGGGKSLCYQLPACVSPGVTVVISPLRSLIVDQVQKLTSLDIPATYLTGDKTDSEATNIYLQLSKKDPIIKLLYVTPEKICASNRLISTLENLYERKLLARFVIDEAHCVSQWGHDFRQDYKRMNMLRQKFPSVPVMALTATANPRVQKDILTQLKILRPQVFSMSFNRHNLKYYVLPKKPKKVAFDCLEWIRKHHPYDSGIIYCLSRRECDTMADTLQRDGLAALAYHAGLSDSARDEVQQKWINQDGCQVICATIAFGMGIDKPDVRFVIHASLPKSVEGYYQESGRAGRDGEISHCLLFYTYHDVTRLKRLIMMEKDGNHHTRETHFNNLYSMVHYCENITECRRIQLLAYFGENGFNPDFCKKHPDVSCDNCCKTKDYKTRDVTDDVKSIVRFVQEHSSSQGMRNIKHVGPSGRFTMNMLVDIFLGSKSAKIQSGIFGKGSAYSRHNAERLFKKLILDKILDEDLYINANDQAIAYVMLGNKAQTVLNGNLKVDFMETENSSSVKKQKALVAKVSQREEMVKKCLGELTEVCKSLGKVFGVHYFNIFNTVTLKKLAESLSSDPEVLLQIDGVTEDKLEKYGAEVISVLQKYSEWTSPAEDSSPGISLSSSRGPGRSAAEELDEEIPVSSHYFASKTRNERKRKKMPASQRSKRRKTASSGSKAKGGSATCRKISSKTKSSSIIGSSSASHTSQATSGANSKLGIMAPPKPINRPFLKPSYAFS
FEN1 inhibitor: qHTS Assay for the Inhibitors of Human Flap endonuclease 1 (FEN1). P39748. Recombinant FEN1 flap cleavage, fluorescence, 15 min. Potency, µM (doses to about 114 µM), inactives show top-dose activity change, negative = inhibition, most hits filed as inhibitors. 390,000 tested, 0.35% active. AID 588795, 2011; note: potency is the fitted concentration of half-maximal effect; nearly all actives have a fitted effect of over 65% in size
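Quantitative HTS format: each compound was titrated, incubated with 10 nM nuclease for 15 min at room temperature, then challenged with flap substrate at 50 nM final. Signal change over 15 min gave concentration–effect curves.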
PI5P4Ka inh: qHTS for Inhibitors of phosphatidylinositol 5-phosphate 4-kinase (PI5P4K); Phosphatidylinositol 5-phosphate 4-kinase type-2 alpha (Homo sapiens), P48426; PI5P4Kalpha enzyme, ADP-Glo luminescence, 60 min; active compounds read low; max response, %; 330,000 tested, 1.2% active; AID 652105, 2013; active = max response of -50% or lower; inconclusive = between -30% and -50%; inactive = -30% or higher; note: value at the top dose of about 77 µM
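Enzyme plus substrate dispensed, test compounds pinned in, then ATP (5 microM final) added. After 60 min at RT, ADP-Glo reagent 1 for 45 min and reagent 2 for 30 min preceded luminescence imaging.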
WRN inhibitor: qHTS for Inhibitors of WRN Helicase; Bifunctional 3'-5' exonuclease/ATP-dependent helicase WRN (Homo sapiens), Q14191; WRN helicase unwinding, fluorescent forked duplex, kinetic; Potency, µM (doses to about 114 µM), for inactives: at the top dose activity change, negative = inhibition, hits mostly inhibitors; 360,000 tested, 0.46% active; AID 651768, 2012; note: potency is the fitted concentration of half-maximal effect; nearly all actives have a fitted effect of over 55% in size
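Kinetic fluorescence helicase assay: unwinding of a quenched forked DNA duplex (100 nM final) with 2 mM ATP final raises red fluorescence (525/598 nm). Compounds sat 15 min at room temperature with 20 nM WRN beforehand.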
APE1 inh: qHTS Assay for Inhibitors of the Human Apurinic/apyrimidinic Endonuclease 1 (APE1). recombinant APE1, TAMRA/BHQ-2 abasic DNA cleavage fluorescence. Potency, µM (titrated, usually from 65.8 µM), inactives show at the top dose activity change, negative = inhibition, most hits filed as inhibitors. 350,000 tested, 0.35% active;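 note: potency is the fitted concentration of half-maximal effect; plate controls were vehicle for no effect and reference inhibitor for full effect; nearly all actives have a fitted effect of over 55% in size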
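Substrate: short duplex with […] THF abasic site, 5'-TAMRA and 3'-BHQ-2, 50 nM final. APE1 at 0.75 nM, preincubated 15 min RT with compound. Fluorescence increase from first to third read measured activity.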
RECQ1 helicase: qHTS Assay for Inhibitors of RecQ-Like Dna Helicase 1 (RECQ1); Potency, µM (top dose mostly 57.3 µM), for the others: top-dose activity, negative = inhibition, hits mostly inhibitors; 240,000 tested, 0.54% active; RECQ1 DNA unwinding, red fluorescence kinetic read;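 note: potency is the fitted concentration of half-maximal effect; plate controls were vehicle for no effect and no enzyme for full effect; nearly all actives have a fitted effect of over 30% in size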
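50 nM RECQ1T1 preincubated 15 min with compound in Tris pH 8.0 buffer with MgCl2, DTT, Tween-20 and 2.5 ug/ml poly(dI-dC); started with 200 nM TAMRA/BHQ-2 forked duplex and 2 mM ATP. Unwinding read as fluorescence (525/598 nm), two reads 2 h apart.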
Active calls of the source: *; i = inactive; ? = inconclusive; / = no result given; ! = repeats disagree; [ ] = another dose, or the depositor's remark. Unless noted, calls come from the whole dose curve; as a rule, active = well fitted curve in the direction sought with a large enough effect; inconclusive = small, poorly fitted or top-dose-only effect, or another doubt; inactive = no such curve, though single readings can be large; an effect the other way counts as inactive or inconclusive. Unless noted, % is set by controls: 0 for no effect and ±100 for the full control effect.

SMILES	BLM inh	FEN1 inhibitor	PI5P4Ka inh	WRN inhibitor	APE1 inh	RECQ1 helicase
Cc1cccc(NC(=O)C2CCCN2S(=O)(=O)c2ccc3nc(-c4ccccc4)[nH]c3c2)c1 (configuration not stated)	-9%	-3%	/	/	/	/
COCCNc1nc(NCCOc2ccccc2Cl)c2sc(-c3ccccc3)cc2n1	/	/	?	3%	/	/
CN1C(=O)/C(=C/c2ccc(O)c([N+](=O)[O-])c2)NC1=S	-9%	4%	-56*	-14%	4%	-2%
COc1cccc2c(C)nc(Nc3nc(CSc4nnc(C)s4)cc(=O)[nH]3)nc12	-2%	50µM*	-17	-7%[57.1 µM]	2%	5%
COc1ccc(CCn2c(-n3nc(C)cc3C)nc3c2c(=O)[nH]c(=O)n3C)cc1	/	1%	?	79µM*	/	/
COc1ccc(-c2noc(-c3ccc(NCCc4ccccc4)c([N+](=O)[O-])c3)n2)cc1	-3%	-6%	/	/	/	/
Cc1ccc(S(=O)(=O)NN2C(=O)/C(=C/c3cccs3)SC2=S)cc1	-7%	-2%	-59*	-7%	?	-7%
CC[C@H](C)N	-2%	/	/	/	-5%	-13%
Oc1ccc(CNc2ccccc2)c2cccnc12	-7%	-14%	-55*	-3%	3%	-5%
COc1cc(C(CC(=O)N2CCCC2)c2c(OC)cc(OC)c3c(-c4ccccc4)cc(=O)oc23)cc(OC)c1OC (configuration not stated)	-22%	-94%	?	-3%[11.6 µM]	?	18µM*
COc1cc(/C=C2\SC(=S)N(NC(=O)c3ccccc3O)C2=O)ccc1O	-7%	?	-62*	56µM*	15%	/
CCOc1cc(/C=C(\C#N)c2[nH]nc(N)c2C#N)ccc1O	-18%	?	-65*	-30%	-3%	-9%
CCOC(=O)C1=C(C)N(CCCC(=O)O)C(=O)NC1c1ccc2ccccc2c1 (configuration not stated)	/	-2%	-75*	4%	/	/
CCN1C(=O)CS/C1=N\S(=O)(=O)c1ccc(Cl)cc1	-1%	-2%	-10	-5%	-3%	2%
N#CC1=C(N)C2=C(N3CCCCC3)CCCC2C1(C#N)C#N (configuration not stated)	-19%	?	-54*	?	35µM*	?
CC1CCc2c(sc(NC(=O)/C=C/c3cccs3)c2C(=O)O)C1 (configuration not stated)	-6%	3%	?	4%	12µM*	/
COc1ccccc1CCNC(=O)Cc1c(C)c2cc(Cl)c(O)cc2oc1=O	3%	-3%	/	/	/	/
CC(C)(C)n1ncc2c(=O)n(Cc3ccc(Cl)c(SC(F)(F)F)c3)cnc21	/	-3%	/	/	15%	/
CCC1CN(C(=O)N2CCC(C(=O)N3CCN(c4ccccc4F)CC3)CC2)c2ccccc2O1 (configuration not stated)	-1%	18%	/	/	/	/
Cc1ccc(NC(=O)N/C=C/c2ccco2)cc1C	-9%	-3%	-57*	-32%[57.1 µM]	-7%	?
CCOc1ccc(N=Cc2ccc(N(C)C)cc2)c(O)c1	/	/	-54*	-35%	/	/
O=C1CCC[C@@H]2C[C@@]3(C[C@@H]4CCN1[C@H]24)Nc1cc([N+](=O)[O-])ccc1NC3=NCc1ccccc1	/	-19%	/	/	/	/
COc1cc(/C=N/NC(=O)COc2c(C)cc([N+](=O)[O-])cc2C)ccc1OC(=O)c1ccccc1Br	-3%	16%	-10	-12%	0%	-8%
O=[N+]([O-])c1cccc(C(F)(F)F)c1	/	/	/	/	1%	0%
O=Cc1cn(CC(=O)N2CCCc3ccccc32)c2ccccc12	0%	8%	-69*	?	8%	-1%
SMILES	BLM inh	FEN1 inhibitor	PI5P4Ka inh	WRN inhibitor	APE1 inh	RECQ1 helicase
O=C1NC(=Nc2ccccc2Cl)S/C1=C\c1cccc([N+](=O)[O-])c1O	-4%	?	-85*	-21%[11.6 µM]	11%	/
COc1cc(OC)c(/C=C/c2nccc3ccccc23)c(OC)c1	/	4µM*	/	/	/	/
COc1ccc(CNc2ccc3cc(S(=O)(=O)N4CCCCC4)ccc3n2)cc1	-15%	-3%	/	/	/	/
Nc1ccccc1Sc1ccc(C(=O)c2ccccc2C(=O)O)cc1[N+](=O)[O-]	-5%	-11%	-66*	-33%	-2%	-4%
CCc1cc(=O)oc2c(CN3CCCC3)c(O)c(Cl)cc12	2%	-11%	/	-4%	12%	i
NNc1nc2c(-c3ccc(F)cc3)nnn2c2ccccc12	-12%	28µM*	-29	-4%[11.6 µM]	3%	-5%
C=C(C)C(=O)OCCOC(=O)C(=C)C	2%	/	/	/	-2%	-9%
Cc1cc(Cl)ccc1Oc1ccc(C(N)=O)cc1[N+](=O)[O-]	-2%	2%	9	4%	-4%	0%
Cn1c(=O)c(C(=O)COC(=O)c2cc(-c3ccco3)nc3ccccc23)c(N)n(Cc2ccccc2)c1=O	?	/	/	/	?	32µM*
COc1ccc2c(c1)-c1nc(N)sc1CC2	-1%	8%	-1	-1%	-3%	i
N#Cc1c(-c2ccc3ccccc3c2)no[n+]1[O-]	/	/	/	/	-8%	/
Cc1ccc2nc(Cl)c(/C=N/Nc3ccc(C(=O)O)cc3)cc2c1	-6%	45µM*	-16	-32%	?	-5%
CCOC(=O)C1=C(C)N(CCCC(=O)O)C(=O)NC1c1ccccc1Cl (configuration not stated)	/	2%	-89*	-3%	/	/
Cn1c(/N=C/c2c(O)ccc3ccccc23)nc2ccccc21	1%	?	/	45µM*	-1%	-11%
CC(=O)c1ccc(N2Cc3ccccc3/C2=N\C(=O)Nc2ccccc2)cc1	2%	-5%	-4	-29%[57.1 µM]	-2%	0%

Compound activity as filed in PubChem.
